Experimental findings from PubChem BioAssay AID1159506 (National Center for Advancing Translational Sciences (NCATS), 2015) are described below.

In all, about 59,000 sequences were measured (the read-out: median about -0.00055, lowest 2% from about -2 on). The entries come from a sample that favours the lowest values as a whole.

The nature of this assay: Identification of proteins required for the processing of the EWS-FLI1 nascent transcript.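 Also: robust z of luciferase light less the median z of siRNAs with the same seed.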 As to conditions: TC32 Ewing sarcoma NR0B1-luc vs CMV-luc (EWS-FLI1 target promoter against control promoter), 48 h; screened at 20 nM (by protocol). An outline of the steps:
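Three siRNAs per gene, each in a separate well at 20 nM, were transfected into TC32 cells bearing either reporter construct. Luminescence was measured two days on, and per-gene comparison relied on seed-corrected Z values.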
As for UUGGUAGUAGAUCAUAUGC against STXBP3, the seed-corrected z-score is -0.0771. Next, ACAGAUAUUGUAAAUCUCC against TMEM14C: 0.508; UGAUCUUGAACUGCACCAC against SUMO3: -0.708. In the case of UUUGCAGCUAGUGAUGCGC against ABHD8, the seed-corrected z-score amounted to -0.567. Next, UUACUAGUAAUGGACCCGC against YTHDF2: 1.05. Next, UUUACGACGCAUCUCAGCC against ARCN1: -2.64; UCAUUCAUCAGGUUCAUGC against TPD52L1: 1.32; UUUCGUUGGACUUACUUGG against SPP1: -0.831. Next, UUCGGUUGAACCUUGUCUG against ORC2: -0.39. Regarding UGUCUUCGAUGUUUCAUCG against DOK6, the seed-corrected z-score was -2.6. Take UCAUUUCGCACAGCUUCCU against RARG: the seed-corrected z-score worked out at 0.369. Next, UUAUGUCUCAUGAGUCGGU against ZNF548: -0.149. Next, UCUGGUUCUUGUGCUCUUC against INO80B: -2.05; UACGUUUCUGAAGAAGGUG against FAM231D: 1.63; UGUCUUCUAAGUAGAGCCU against VIPR2: -2.47. Next, UGCAUGAUGAGUGAGGUGC against CYP26B1: -0.927; AACUCUGCGAACACGGCCU against AQP5: -2.17. Turning to UCUUCUCUAAGUCUAGGUC against POM121, the seed-corrected z-score was 0.532.

In turn, UUCGUGACUGUCAUCAUCC against CARD11 had a seed-corrected z-score of 0.437. Next, UCUGCUUUCUGUACCCGAC against GATA3-AS1: -2.32; UAUGGGACAUCCUAAUCAC against KIAA0586: -0.187. In the case of AAUAAAGACGGAUUUAUUC against HTATIP2, the seed-corrected z-score was 0.204. Next, UGUCCAUAAACAGUAAAGG against ZNF30: -2.51; UCAGGAUAUAGUUUAGGAC against TMEM144: 0.846. Next, UUACUGUCCAGAGCACUGA against SMARCD3: -0.925. Next, UUAGAGUUUGCGAAGCAGG against PSG11: 0.96. UAAGAUAUCUGACCACUAG against ZNF620 displayed a seed-corrected z-score of 0.641.

Consider UUAAAUGUAAGCAGGUUUC against CYTL1, for which the seed-corrected z-score was determined as 0.276. Next, AACCGUUCAUCCUUCGUGC against KLHL6: -0.163; AAUUCAUCCAUGAUUCUGC against FAM134B: -0.291; UACAGGUAAACAGGUCGUG against SKINT1L: -3.34. Next, UACUCUUCCAACGACAGGC against UQCC2: 0.919; AUGGUAACGAGCUGAAUCC against TWF1: 0.694; AUUGUUACUAUUGGACAGG against RFPL4A: 0.248. Next, UGGAUUAGCAUGACAGACC against COPB1: -2.98. In turn, UGUGUCCCUCCCAAUCUCC against GGT2 came in with a seed-corrected z-score of 0.0675. In the case of AUUGGAUCAGUGGAGCUCU against SPANXN4, the seed-corrected z-score was 0.397. In turn, AUUGGAGGCACUGCACUCG against NTM displayed a seed-corrected z-score of 0.224. Next, UAAGGCCCAAAUUUGUCUC against HSF4: -0.0642; AAAGGUACUUUACCAGAUG against MTX2: 0.416.

For the sequence UAGAUGUGCAUGUAGGUGA against ADO, the seed-corrected z-score is 0.279. In the case of UAUGCGCAGAUGUUACUCG against PAICS, the seed-corrected z-score amounted to 0.0926. Take UCACUUUGAACUUUCCGGC against SCP2D1: the seed-corrected z-score worked out at -1.27. Next, UAAUAUUACCUUUAUGUUG against TBC1D3P2: 2.12.

ACAUCAUCCACUUCGUUCC against UNC93B1 had a seed-corrected z-score of -3.19. Next, AACUGUCUUGUUGCUCUUG against NFKBID: -0.0314; AUCUGGUUGCUUUUUAUCC against FAM60A: -3.49.

For the sequence UCUAUGUCUCAGGUACUGC against CCDC15, the seed-corrected z-score is 0.12.

Turning to UUUUGUUCGUCUCCGUUCC against AK4, the seed-corrected z-score was 0.42. Next, UCCGUUCACAUUCAGGAUC against SLC6A16: -0.88; UGAGCUACAUGUGAAGGCC against ZNF35: -0.965; UCUUUGCAAAGGGUAUGCC against IL17RE: -2.02. Next, UUUCGCUAAGCUGCUCUUC against AQP9: -0.131. Next, UUUGAGUACUCCAAGAUGU against C20orf96: 0.627; UAUUGAAUGAUGUGGAGUC against PTCD2: 0.667.

With AAAUCGUUCAAUUACAUCC against ADAM17, the seed-corrected z-score was 0.501.

Sequence AGAUUGGUCAAAGCCUUUC against ZNF319 displayed a seed-corrected z-score of -2.3.

For ACAGAUGUCACACUCGAAG against ZNF581, the seed-corrected z-score is 0.251. Next, AUGACAAUCACAUUCCUCU against AKR1B10: 0.0562. Next, AUGGCUUCAACAAGCAUCU against HGH1: -0.109; AUGAGUUUAAAGUACAAAG against TBC1D3G: -0.961; AAGUUUAGCAAAGACCUGC against VPS39: -2.66. UUUGAGGCCGUUGAGGGUG against ELAVL3 showed a seed-corrected z-score of -0.487. Next, AUAGUGCUCAUGAACAUGG against OR7G1: 0.135; UCUCUGUAUGUGACUGUGA against SNRPD3: -2.85. Next, AAACUGCUUCCGGACAUUG against ACAD8: -1.71. On to AAAGUUGAACUCCUGAUGG against MYT1L-AS1, for which the seed-corrected z-score is 0.298.

With UCCAGUUGUAUGUAAGGGC against ZDHHC6, the seed-corrected z-score stood at -1.09. Next, UCUGGUUCCUCGGCGAAGU against PRSS53: -2.84.

The sequence AUUGUAUCCUGCUGAGUCC against FOXJ2 registered a seed-corrected z-score of -0.984. Next, UUCUUGGUGUUGUAGAAGG against AGPAT2: 0.219; UACAAGAUUAUAGGCGGUC against TRAPPC11: 0.0691; UUCCUGCUGCGUACACUUC against KCNAB3: -0.0212.

Consider UCAGGUUCUUCCGUAGCUG against PHF21A, for which the seed-corrected z-score worked out at -0.312. Next, AGGGUAGAAAGAGUCGUCC against ANKRD33B: -2.3; UUUGGUGAUUUCAUAAUCC against PCDH18: -0.027. As to UCUUCACGCAGUAUCUUUC against SLC25A13, the seed-corrected z-score is 1.22. Next, UUUUGAGCCUCAGCACUCC against RGL3: -0.0402. Next, UUUUGUGCCUUCGUUAACC against ADAM9: -0.742; GUCAGGUAGAAGACCACAC against MRGPRG: -2.24. Next, UUCAAUGCAUACAUAGAGC against ZNF585A: 0.552; AUAGGUACUACAUAUGAGC against DSC2: -0.323; UAUGGGACACUUAUUGGAG against PVRIG: -0.543.

In turn, AAACUUUGGAUGUUUUUGG against PPBP returned a seed-corrected z-score of 0.549. Next, UAACGAAUAAUCAUCUUCC against ICE1: 0.115; AAGACAAUAAUGUUGCUGC against CLDN17: -0.436; UUUAUUUAGGGAGCUCCAG against ETHE1: 0.835. Next, UAUCCUGUAAGUUGUGGGC against TEX28: 1.15; UCAAGUACAUUGCAGUUUG against PDK1: -0.235.

The sequence UAAAGACUACAAGCACAGC against OR51B5 yielded a seed-corrected z-score of -2.14.

The sequence AAAAGUCCAAACAAUACCC against GPR156 displayed a seed-corrected z-score of -0.327. Next, AAAGCUCUUCUAAUGAUAG against CMPK2: 1.05; UCUCAGGAUAGGAACCACC against SPRR2G: -0.114; UAUGCGACAAAGAAUGACU against OR4N3P: 0.242. Next, UAAGUGGAAAUCCUCGGGC against WBP2NL: 1.46; UGAUAUAUGAAUUGGAGUC against CDKN3: -0.146.

With UCCAGUUGUAGUUCGGCAG against KISS1, the seed-corrected z-score was -2.32.

UUCAUUAUUAUCUCAGGAG against RFC3 gave a seed-corrected z-score of -1.02. Next, UUCUUUAUUGAGUGCAUGG against KLK6: -1.38. Next, UUUGUAAUCAUACGGACAG against ZFAND5: 0.868.

As for UUCUGAUGUAUGUUGAGCC against ZNF350, the seed-corrected z-score was -4.18. Next, UUGGUUGUCAUGAUCAGUG against PAPD7: 0.333; UCCAUAACCUGUUCUACGC against NFU1: 0.244. Next, AAUCAUAACUGUCAUAUCC against DSPP: 0.304; AUCCGUACGCCUCCGAUUC against PCSK4: -0.594; UGAGUUGCAGUCCUCCACG against C9orf173: -2.17. GCCGCGUACUUGUUGUUGC against IGLL1 registered a seed-corrected z-score of 0.951.

Consider UAACUUACUGAGAAUCGGC against LCP2, for which the seed-corrected z-score amounted to -1.05.

Consider UAUCUUUCUCAGGAGUUUG against OR2T10, for which the seed-corrected z-score was -0.23. Next, AAAUCGAUGAGAAACCUGC against KAT6A: 0.325; UGUUUGACCAUUCCGUAUC against VRK1: 0.29. UGAUCUCAGUCCUCGCUGC against LINC01118 had a seed-corrected z-score of -0.476. Sequence UAAGUUGACAGGCUGUCCA against NXPH3 yielded a seed-corrected z-score of -2.06. With UUCUGAUCAAGGCUAGACC against SHROOM3, the seed-corrected z-score is -0.584. Sequence AAUGUUUCAAGAAGCUGCU against MED9 returned a seed-corrected z-score of -1.82. Next, UGCAUGUCGGGAUAGUUGC against GRIN2D: 0.123; UAGCCGACAAAACAACAUC against HEATR1: -0.424. Next, UCAGCACACUGUCAGGUAC against USB1: 0.878.

Sequence UAGACGAUAAGACUCUUUC against NCOA7 returned a seed-corrected z-score of -0.339. UUCGAUGUCACAGGUCUGC against RGS14 displayed a seed-corrected z-score of -0.247. Next, UUACCUGCAGAAACCUUCU against MUC1: -2.32; UAAGUUGUGAUGAUAGGUU against ZNF98: -0.0973.

UUUGUGUCCACCGUUAUAA against EVPLL registered a seed-corrected z-score of 0.153. Next, UACUGACUCCUUGUAUGCC against CSTF2T: 0.0375; AUCUUCAAUACUUGAAUCU against LINC00467: -0.368.

UAUAUAUCGUGCUUGAUAC against RIPK2 had a seed-corrected z-score of 0.0696. Next, UCUUCGUCUGGGUCGUUUG against SIGLEC6: -0.384; UAAGUUCUUAGAGUUUUGG against TP53TG3: 0.271. Next, UCUCCUCAAAGCACCAGCC against LOC653712: -0.019; AACCGUUUCAUAAACUCCC against MCMBP: 0.188; UCAUGAACCCGAGCUCGAG against CD37: -0.195.

In the case of UUAUUUAUUCCGUUCAUAU against UBE2V2, the seed-corrected z-score was -3.25.

The sequence UAGCUGUCCGUGAAGAUCC against ADCYAP1 showed a seed-corrected z-score of 0.344.
